Assay results published in the supplement of paper PMC6555819.

Tested on: VDR:RXRa (NR concentration 270 nM, RXRa partner concentration 90 nM)
Test: PBM binding z-score (relative to random genomic background probes); higher = stronger binding; sequences stand for … in GC…GCGATTGACAGCGTAGAATGAAGG
Procedure: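 Protein-binding microarray (Agilent 4x180K custom design, double-stranded 60-nt probes: 5' GC cap, 34-nt variable region, 24-nt constant primer region; full probe sequence given). Purified or IVT nuclear receptor:RXRα heterodimers (3:1 NR:RXRα, mostly 270:90 nM) or homodimers were incubated for 1 h in PBS with 2% milk and no ligand, then detected with Alexa488 antibodies. Fluorescence from o1-orientation probes (~5 replicates averaged) was converted to z-scores against 500 random hg19 background probes. Variable regions are seed direct-repeat (DR0–DR5) sites, all their single-nucleotide variants and half-site ablations.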

Row | Sequence | PBM binding z-score
1 | ACTATTAGTTGACTTAGCGCAACCGATACGACGC | 0.0494
2 | TATACCGGGTCAAAGGCCAGAGTACGAATGTCGA | 3.9
3 | AGAACGAGGGCGCGCTGAGTTGATAGCAGAGTAG | 0.589
4 | CGAACTAGGTCATGGACAGTGAATCTCCGCACGC | 1.64
5 | CAAACTAGGTCACCGGAAGGTCAAACTCCGCATG | 6.17
6 | ATAACGAGGGCACGCTGAGTTGATAGCAGAGTAG | 2.27
7 | TCTCGTTGGTCAAAGGTCACACACTCGAAATGCG | 5.25
8 | AGAAAGAGGTTACCAAAGATCAGGGAAACGCTTG | 1.3
9 | CAAACTAGGTGACGAAAGGTCAAAGTCGAATGAC | 5.16
10 | ATCGAAAGGGCGAAGGTGAGTATACCCACCCGAA | 0.347
11 | CCTAGCAGGCCAGGGTCCCTCAAGCATTTCGCTT | -0.596
12 | GATACAGGGTCAAGGCCGGAGTACGCGTATTGAT | 4.38
13 | TCTGCTAGGTCGACGATGGTCAGCTAATCTGCTA | -0.229
14 | CGTCCAAGGTTAGCAGGTCAGTGAAAGCGACGTG | 1
15 | TCTCGGAGGACACGAAGGTCGGAGCTTTCCAGAG | 0.528
16 | CCGACTGCGGCAAAGGTTACCATACTCAGTACGA | 0.959
17 | ACTAGCAGGCCAAGGGTCTCTCAAGATTAGTCCG | -0.657
18 | ATCGAAAGGTCGTGAGGTGAGGATACAGAAAGGC | 3.46
19 | GGAACGAGGGCAAAGTTGATAGAATCTGTCGACG | 1.34
20 | GCATATAGGTAATAGAAGGTGAAAGTCCGATTGT | 0.0859

Row | Sequence | PBM binding z-score
21 | ATATGTAGGTTGGCTGGGGTCATTCAGACTAGGC | 5.67
22 | GCTGTTAGGTCAACTGATGGTCAGCTAAAGCTCG | 2.01
23 | CCTTACGGGTGACTGACAGGTTATAGCATTTGGA | 0.132
24 | CGAACTAGGTCAGTGACAGGACAGTGAATAGTAA | 0.664
25 | CCGACTGGGGCATGAGGTTACCATAAGCCAGCCC | -0.146
26 | GCGACTGGGGCAAAGCAGGTTACGATAAGGTTGG | 0.0646
27 | ATCTGTAGGTTACATCCGGGTCATTCAGGCTATG | 4.16
28 | TCTCGGAGGACACGAAAGGTCGGAGCTCGACATC | 1.08
29 | GCTAGCAGGCCATTTTGGTCACTCAATGACGGGC | -0.816
30 | AGTCAAACTTCATCTAGGTAACGTAAGATATGCT | -0.0435
31 | CCTTACGGGTCTCTGACAGGTTATAGCATTTGGA | -0.307
32 | CCTACTAGGCCACGAAAGGTCATTGATTCAGTGA | 4.42
33 | CAAACTAGGTCAGCGGAAGGTCAAAGTCCGCATG | 5.07
34 | CTAACGAGGGCATGAGTTGATAGCAAATGCCGAT | 1.4
35 | TCTTGTAGATCTAAGGTTAAGAAAGCCGAAGCCT | 0.651
36 | GTCCCAAGGTGAATAGGTCGTTGATGAGTAGGCG | 0.855
37 | CTCGAAAGATCGGTTGAGGTGAGTATACGGATAA | -0.152
38 | ATCTCTAGGTAACCCAGTTCAGTGAATGCCGAAC | 2.74
39 | AGAATGAGGTTATAAGTAGATCAGGGAAGAAAGT | 1.26
40 | ATATGTAGGTTATCGGGACATTCAGTTTGCGCAT | 1.04
